Key:
[1] = molecular target: T1, GST-Nv-NF-kB (Ser allele) (Nematostella vectensis, UniProt A7UNT2 2-411); assay: protein-binding microarray (PBM); PBM: ~300 nM protein, 6 mM HEPES pH 7.8, 80 mM KCl, 0.5 mM EDTA, 0.5 mM EGTA, 6% glycerol, 35 ng/ul poly-dIdC, 1% milk, 1 h, room temperature; Ap Aiptasia and Nv Nematostella (sea anemones) / Co Capsaspora / Aq Amphimedon (sponge) / Dm Drosophila / Hu human; RHD is the Rel homology domain; high values mean tight binding; settings: dsDNA, one strand shown
T1 sequence: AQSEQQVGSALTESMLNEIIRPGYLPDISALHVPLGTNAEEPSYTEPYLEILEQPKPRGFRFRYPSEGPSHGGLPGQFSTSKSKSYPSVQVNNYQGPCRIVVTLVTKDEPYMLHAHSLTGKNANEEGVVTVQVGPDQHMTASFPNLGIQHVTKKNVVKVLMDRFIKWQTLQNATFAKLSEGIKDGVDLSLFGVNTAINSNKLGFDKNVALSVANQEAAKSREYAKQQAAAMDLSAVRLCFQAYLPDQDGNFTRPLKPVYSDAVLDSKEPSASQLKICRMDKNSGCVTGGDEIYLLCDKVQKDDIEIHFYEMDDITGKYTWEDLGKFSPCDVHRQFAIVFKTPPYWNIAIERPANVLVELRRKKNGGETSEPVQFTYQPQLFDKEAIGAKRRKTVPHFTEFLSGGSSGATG

[2] = molecular target: GST-Hu-p50 (Homo sapiens, UniProt P19838 7-356); assay: as above; settings: dsDNA, one strand shown
GST-Hu-p50, sequence (P19838 7-356): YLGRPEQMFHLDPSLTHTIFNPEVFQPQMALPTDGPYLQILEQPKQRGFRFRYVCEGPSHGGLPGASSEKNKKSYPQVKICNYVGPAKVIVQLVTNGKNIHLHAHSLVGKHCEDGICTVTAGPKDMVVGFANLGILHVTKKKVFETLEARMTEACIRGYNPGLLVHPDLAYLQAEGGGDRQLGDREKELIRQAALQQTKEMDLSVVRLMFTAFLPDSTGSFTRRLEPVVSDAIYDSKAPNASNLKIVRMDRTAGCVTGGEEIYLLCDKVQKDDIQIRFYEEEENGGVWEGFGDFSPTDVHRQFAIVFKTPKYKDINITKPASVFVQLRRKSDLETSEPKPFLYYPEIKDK

Sequence: CCGATTAACATCAGGGAATGTACTGATGTTAATCGGGTCTTGATTCGCTTGACGCTGCTG
- binding signal [1]: 3.55 z-score
- binding signal [2]: 2.72 z-score

Sequence: CCGATTAACATCAGGGAGCCCCCTGATGTTAATCGGGTCTTGATTCGCTTGACGCTGCTG
- binding signal [1]: 3.69 z-score
- binding signal [2]: 5.27 z-score

Sequence: CCGATTAACATCAAAAAAAGTACTGATGTTAATCGGGTCTTGATTCGCTTGACGCTGCTG
- binding signal [1]: 1.16 z-score
- binding signal [2]: 1.52 z-score

Sequence: CCGATTAACATCAATTTTCCCAATGATGTTAATCGGGTCTTGATTCGCTTGACGCTGCTG
- binding signal [1]: 4.62 z-score
- binding signal [2]: 3.18 z-score

Sequence: CCGATTAACATCAAGGGAGTACCTGATGTTAATCGGGTCTTGATTCGCTTGACGCTGCTG
- binding signal [1]: 4.41 z-score
- binding signal [2]: 2.56 z-score

Sequence: CCGATTAACATCAAATATACCCCTGATGTTAATCGGGTCTTGATTCGCTTGACGCTGCTG
- binding signal [1]: 2.88 z-score
- binding signal [2]: 2.88 z-score

Sequence: CCGATTAACATCACGGTATTTCCTGATGTTAATCGGGTCTTGATTCGCTTGACGCTGCTG
- binding signal [1]: 1.75 z-score
- binding signal [2]: 1.48 z-score

Sequence: CCGATTAACATCAGGTATTCCCATGATGTTAATCGGGTCTTGATTCGCTTGACGCTGCTG
- binding signal [1]: 2.85 z-score
- binding signal [2]: 1.73 z-score

Sequence: CCGATTAACATCACTGTTTTCCCTGATGTTAATCGGGTCTTGATTCGCTTGACGCTGCTG
- binding signal [1]: 6.12 z-score
- binding signal [2]: 3.14 z-score

Sequence: CCGATTAACATCAAAAAATGCCCTGATGTTAATCGGGTCTTGATTCGCTTGACGCTGCTG
- binding signal [1]: 1.9 z-score
- binding signal [2]: 3.14 z-score

Sequence: CCGATTAACATCAGGAATAACCCTGATGTTAATCGGGTCTTGATTCGCTTGACGCTGCTG
- binding signal [1]: 1.44 z-score
- binding signal [2]: 3.24 z-score

Sequence: CCGATTAACATCAGGGGGATGGATGATGTTAATCGGGTCTTGATTCGCTTGACGCTGCTG
- binding signal [1]: 4.26 z-score
- binding signal [2]: 3.69 z-score
